Whole data set: some 33,000 sequences, median “E-score (-0.5 to 0.5)” near -0.012, cut for the highest 2% near 0.27. What follows is part of a selection rich in the highest values, with near analogues and random picks from the rest.
Target: T1, Vhr1 (UniProt P40522)
T1 sequence: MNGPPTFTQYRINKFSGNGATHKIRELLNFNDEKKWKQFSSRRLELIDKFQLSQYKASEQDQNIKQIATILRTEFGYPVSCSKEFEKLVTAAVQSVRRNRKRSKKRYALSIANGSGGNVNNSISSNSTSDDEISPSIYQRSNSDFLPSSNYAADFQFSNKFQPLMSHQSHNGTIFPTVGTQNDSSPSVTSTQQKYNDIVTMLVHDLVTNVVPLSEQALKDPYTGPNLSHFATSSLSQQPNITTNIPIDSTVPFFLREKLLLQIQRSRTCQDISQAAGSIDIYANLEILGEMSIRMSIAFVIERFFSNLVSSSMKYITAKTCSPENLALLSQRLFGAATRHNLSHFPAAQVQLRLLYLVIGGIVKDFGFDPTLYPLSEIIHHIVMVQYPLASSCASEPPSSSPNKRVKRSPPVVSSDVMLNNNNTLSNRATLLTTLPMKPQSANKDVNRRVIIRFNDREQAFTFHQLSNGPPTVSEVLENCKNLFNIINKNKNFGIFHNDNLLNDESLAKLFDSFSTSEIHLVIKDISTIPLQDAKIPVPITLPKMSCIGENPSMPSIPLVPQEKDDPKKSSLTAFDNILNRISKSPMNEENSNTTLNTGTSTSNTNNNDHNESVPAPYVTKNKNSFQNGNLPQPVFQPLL
Assay: PBM E-score (8-mer binding enrichment) (E-score (-0.5 to 0.5)); higher = stronger / more preferred TF binding
Conditions: protein concentration: 200 nM; construct: GST-full length
Outline: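 Universal all-10-mer Agilent arrays, double-stranded by primer extension on fresh or once-stripped slides, were probed with about 100-200 nM GST-tagged yeast transcription factors made by PURExpress. Fluorescent anti-GST detected bound protein, and masliner normalised the scans. E-scores from the Universal PBM Analysis Suite were given to each ungapped eight-base word pooled with its reverse complement.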

| Sequence | PBM E-score |
| --- | --- |
| AGTTACTC | 0.0219 |
| CCTCATGC | 0.0272 |
| GTATATAC | 0.0568 |
| CGAAAGCA | -0.046 |
| AAGAAACA | -0.161 |
| GGCGCGCA | 0.121 |
| ACCGACTC | 0.34 |
| GAAAATTC | -0.274 |
| CGCTCACA | 0.137 |
| AGGGCCAA | -0.299 |
| GCTACTCA | 0.271 |
| GTACACAC | 0.261 |
| ACAATATA | 0.221 |
| AGACTCAA | 0.214 |
| CGTTTCAG | -0.0522 |
| GACTATGC | 0.233 |
| CTATCGGA | -0.237 |
| CATTCCGA | 0.0348 |
| CACCAAGG | 0.0118 |
| GTATTGGA | -0.184 |
| ACATCATC | 0.166 |
| CCTCATAC | -0.119 |
| GACGACGC | -0.049 |
| TGACTACA | 0.359 |
| GCTTGCAA | 0.0649 |

| Sequence | PBM E-score |
| --- | --- |
| AACCGCCC | 0.0139 |
| CCCAGGCA | 0.0398 |
| GAGGAATC | 0.0804 |
| AGTCAGTG | 0.375 |
| GGGAATCA | 0.307 |
| AATCATGC | 0.304 |
| GAAGCACA | -0.00604 |
| AAGTCGCA | 0.173 |
| CATTCACG | -0.114 |
| CACGACTG | 0.178 |
| ATAATACG | 0.0457 |
| CTGGCTGA | 0.143 |
| ACTCGACG | 0.269 |
| GCGCCCCA | -0.131 |
| GCTGTCCC | -0.206 |
| AACTCGCC | 0.00825 |
| ACACACGC | 0.183 |
| ACTTCTTG | -0.106 |
| ACCCGCCG | 0.197 |
| GATGACAA | -0.00976 |
| ATAGACGG | 0.00408 |
| AGTAATCA | 0.303 |
| CTTGCTGC | -0.113 |
| CGTGCTAA | -0.201 |
| AGCTCCCT | -0.235 |

| Sequence | PBM E-score |
| --- | --- |
| AGAAGATA | -0.193 |
| ATAGCATG | -0.034 |
| GTACTTCA | 0.114 |
| GCCGCCAC | -0.0771 |
| AAACGCAC | 0.142 |
| ATCCAATA | 0.135 |
| GCAGCTAA | -0.106 |
| GGGATCAA | -0.109 |
| TATCATCA | 0.147 |
| CCACACAC | 0.143 |
| ACTCGCGG | 0.209 |
| CCTGCACA | -0.0959 |
| AATCATAG | 0.329 |
| GGAGTCGA | 0.122 |
| GTTAGTGA | 0.0216 |
| ACTCCGAC | 0.332 |
| ACGACTCA | 0.445 |
| AGTCAGAA | 0.18 |
| CGCGACCC | 0.153 |
| ACTCACAC | 0.39 |
| CGCCCGAA | -0.0969 |
| AACTGGGT | -0.041 |
| ACCCCTGA | 0.143 |
| AGAACTTC | -0.182 |
| ACGGGTCA | -0.077 |

| Sequence | PBM E-score |
| --- | --- |
| AGTGTGAG | 0.147 |
| AACGAATC | 0.125 |
| ACCATGGG | 0.108 |
| GCGTGTAA | -0.0131 |
| GAGACTCA | 0.36 |
| TAAGCCGA | -0.13 |
| ACTATGAT | 0.351 |
| CAAACAGG | 0.0517 |
| CATTAGGA | -0.0276 |
| AAATCAGA | 0.0175 |
| GGAATACA | 0.0161 |
| ACCATTAT | 0.169 |
| ACATGTGG | 0.278 |
| AATTGTGG | 0.00128 |
| AAGTCGAC | 0.17 |
| ATGTAGTA | 0.0473 |
| TCCCGGGA | -0.0779 |
| ATGATTAG | 0.317 |
| AGGCTTCC | -0.119 |
| GTGGGACA | 0.0875 |
| AGTCGCTC | 0.237 |
| GAGGTTAC | 0.0302 |
| CCTACACG | -0.0152 |
| AATCACGA | 0.159 |
| ACTCCCAA | 0.112 |

| Sequence | PBM E-score |
| --- | --- |
| ATTCACCC | 0.135 |
| AGCAGCGG | 0.0635 |
| CATATCAA | 0.278 |
| ACACACCT | 0.283 |
| CCGACTCA | 0.417 |
| CTGCCCCA | 0.0236 |
| ACACACCC | 0.198 |
| AGTCATAC | 0.407 |
| ATGATATG | 0.315 |
| CAGATTAG | -0.0795 |
| GACTCCAC | 0.346 |
| TTACCTAA | -0.0877 |
| ACTCTCAT | 0.027 |
| CCCAGCAG | 0.0474 |
| ACTACTAA | 0.0623 |
| ACTACAAT | 0.277 |
| AAATCATA | 0.227 |
| ACGGAGTC | 0.408 |
| CCATCATC | 0.138 |
| ATTCAGCG | -0.0101 |
| CTCAATAC | 0.226 |
| AGTGACCG | -0.117 |
| AGACTAAA | 0.0442 |
| ATTCTATC | -0.154 |
| ACGATTCA | 0.112 |

| Sequence | PBM E-score |
| --- | --- |
| ACCTTGAT | 0.0042 |
| CTCACCCA | 0.342 |
| CCATAGTC | 0.225 |
| GAATCAAA | -0.0259 |
| TAGTCATA | 0.356 |
| ACGGAGTA | 0.0079 |
| CCCGATGA | 0.273 |
| CACACAGA | 0.263 |
| ATCACAGC | 0.182 |
| CAGACTCC | -0.0111 |
| CCATCATA | 0.0955 |
| GTGGCTTA | -0.111 |
| CGATTTAG | -0.0352 |
| GACGACTC | 0.358 |
| AGTCAGAT | 0.27 |
| AAGATTTG | -0.09 |
| GATTTCCA | 0.0482 |
| GCCCATGA | 0.262 |
| GGTCATAC | 0.0467 |
| GAGGGCTA | -0.228 |
| CTCATCAC | 0.0121 |
| AACGACTT | -0.216 |
| GGTACTTA | -0.103 |
| CGTAGTCC | -0.0429 |
| CTGAATTA | -0.00808 |

| Sequence | PBM E-score |
| --- | --- |
| CCACGTCA | -0.165 |
| AATCAAGG | 0.0679 |
| CAACAATC | 0.273 |
| GGTAGCGA | -0.0248 |
| CAGGGGCC | -0.184 |
| CCGCGCAA | -0.026 |
| CGTATACG | 0.107 |
| CAAGAATC | 0.179 |
| GGTGACGA | 0.113 |
| ATATTATA | 0.058 |
| AGAGGCTG | -0.116 |
| CCTGACGC | -0.197 |
| GACAGACA | 0.294 |
| CGCGCGCA | 0.259 |
| ATCACTCA | 0.234 |
| ATAGTCTG | -0.0734 |
| AGGAGTCA | 0.479 |
| TGGTTGAA | -0.0692 |
| ATAGTCAC | 0.41 |
| AGTGATTG | 0.343 |
| ACACAGCT | 0.127 |
| CCCATGGA | 0.0783 |

From the supplement of paper PMC3334620
